Bioassay records from PubChem BioAssay.
KB-V1 MDR tox: kills drug-selected multidrug resistant KB-V1 cells; Potency, µM (top dose mostly 46.1 µM), hits mostly cytotoxic; actives 3.4% (n = 400,000); KB-V1 MDR cells viability, CellTiter-Glo, 72 h; further: on the % scale 0 is the no-effect control and ±100 the full control effect; nearly all actives have a fitted effect of over 60% in size
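Readout: CellTiter-Glo luminescence, 10 min after addition. Cells: KB-V1 MDR subline, 72 h at 37 degrees C with compound. Analysis: corrected, normalized data fitted to concentration-effect curves.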
PTAP TSG101 blk: blocks PTAP/TSG101 interaction to inhibit HIV-1 budding; Q99816; Fluorescence polarization, FITC-PTAP peptide / Tsg101 binding; Potency, µM (doses to about 115 µM), without a hit: at the highest dose activity change, negative = inhibition, actives largely listed as inhibitors; 340,000 tested, under 10 active; AID 493005; active means well fitted inhibition curve with a large enough effect in the main read-out, with a control signal flat, not every such curve was filed as active; inconclusive means small, poorly fitted or top-dose-only effect, or effect the other way, or a change in a side signal; inactive means no such curve, though single readings can be large or run the other way; further: % of control where 0% means no effect
Target sequence (Q99816 whole entry, looked up): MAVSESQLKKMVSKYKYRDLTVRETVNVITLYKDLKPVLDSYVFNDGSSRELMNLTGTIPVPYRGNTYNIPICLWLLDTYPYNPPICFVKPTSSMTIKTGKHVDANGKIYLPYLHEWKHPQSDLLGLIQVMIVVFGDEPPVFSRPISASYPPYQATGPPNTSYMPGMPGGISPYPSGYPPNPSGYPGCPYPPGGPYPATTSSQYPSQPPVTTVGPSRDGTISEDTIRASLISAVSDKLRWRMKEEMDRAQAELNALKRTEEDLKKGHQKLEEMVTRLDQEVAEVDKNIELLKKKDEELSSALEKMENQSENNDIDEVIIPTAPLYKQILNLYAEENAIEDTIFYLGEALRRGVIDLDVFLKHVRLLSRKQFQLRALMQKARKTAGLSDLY
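Tsg101 binding domain (10 uM final) was mixed with compound and a FITC-labeled PTAP peptide (50 nM final) in HEPES pH 7.5 buffer with NaCl, Tween 20, EDTA and TCEP; fluorescence polarization was read after 20 min at r.t.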
MCF10A rereplic: inducers of DNA re-replication in MCF 10A breast cells. actives 2.9% (n = 350,000). MCF 10A DNA re-replication, Hoechst nuclear intensity, 48 h. AID 624296. Potency, µM (top dose mostly 46.1 µM), for inactives: top-dose activity, positive = re-replication, hits mostly activators; further: % of control where 0% means no effect; nearly all actives have a fitted effect of over 50% in size
SW480 rerep: induces DNA re-replication in SW480 colon adenocarcinoma cells | SW480 DNA re-replication, Hoechst DNA content imaging, 48 h | Potency, µM (titrated, usually from 46.1 µM), without a hit: top-dose re-replication activation, hits mostly activators | actives 1.8% (n = 340,000) | AID 624297; further: % of control where 0% means no effect; nearly all actives have a fitted effect of over 55% in size
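Quantitative HTS format with DMSO vehicle controls; 48 hr drug incubation at 37 C, then 40 min Hoechst staining and scanning imager measurement at 405 nm excitation.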
KB-3-1 tox: KB-3-1 parental cell cytotoxicity; KB-3-1 viability, CellTiter-Glo ATP luminescence, 72 h; AID 1347075; Potency, µM (series often up to 46.1 µM), most hits filed as cytotoxic; actives 1.4% (n = 400,000); further: on the % scale 0 is the no-effect control and ±100 the full control effect; nearly all actives have a fitted effect of over 60% in size
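Screening of KB-3-1 cells (DMEM, 10% FBS, phenol-red free) ran from lowest to highest compound concentration; after 72 h at 37 °C viability was read luminescently and curves fitted.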
PINK1 modulator: changes PINK1 expression; AID 624263; Potency, µM (doses to about 76.6 µM), for the others: at the top dose activation (PINK1 increase), most hits filed as activators; PINK1 immunofluorescence, high-content cytometry, 24 h; actives 0.2% (n = 410,000); active means well fitted activation curve with a large enough effect; inconclusive means small, poorly fitted or top-dose-only effect; cell line not stated here; further: % of control where 0% means no effect; nearly all actives have a fitted effect of over 65% in size
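Cells are seeded, rested 12 hours, then given compound at five concentrations or DMSO for 24 hours. After fixation, blocking and antibody staining, PINK1 amount and mitochondrial localization are scored; CCCP serves as control.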
Numbers without * were called inactive; i = inactive; ? = inconclusive; nt = no result given; ! = a repeat was not active; [ ] = dose if it differs, or a comment. Sampled rows, rich in hits. Any-hit rate of the full collection: about 6.8%. Unless noted, the call rests on the fitted dose curve; in most records, active means well fitted curve in the direction sought with a large enough effect; inconclusive means small, poorly fitted or top-dose-only effect, or another doubt; inactive means no such curve, though single readings can be large; an effect the other way counts as inactive or inconclusive. Potency means the concentration at half of the fitted maximal effect.

SMILES | KB-V1 MDR tox | PTAP TSG101 blk | MCF10A rereplic | SW480 rerep | KB-3-1 tox | PINK1 modulator
COc1ccc(C2CC(c3ccc(Cl)cc3)=NN2C(C)=O)cc1 (stereo not given) | ? | 3% | 10% | -2% | i | -1%
O=C(NN1CCOCC1)c1cc(-c2cccc(Cl)c2)nc2ccccc12 | 12µM* | 0% | -3% | -1% | i | -2%[38.3 µM]
CCN(C(=O)CSc1ncc(S(=O)(=O)c2ccc(C)c(Cl)c2)c(=O)[nH]1)c1cccc(C)c1 | i | nt | nt | nt | i | 2%
CCCn1c(=O)[nH]c(=O)c2c1nc(-c1ccc(OC(F)F)c(OC)c1)n2CCOC | i | -7% | -10% | -5% | i | 2%
Cc1cccc(C(=O)N(Cc2ccccc2F)C2CCS(=O)(=O)C2)c1 (stereo not given) | ? | nt | nt | nt | ? | 4%
Cc1ccc(NC(=O)C(OC(=O)c2cc(C)oc2C)c2ccccc2)cc1 (stereo not given) | ? | -1% | ? | -72% | i | 14%
COc1ccc(C2C(=O)N(C3CCCCCC3)CC(=O)N2CCc2ccccc2)cc1 (stereo not given) | nt | nt | nt | nt | nt | 0%
CCOc1ccccc1C(=O)Nc1ccc2nc(N3CCN(c4ncccn4)CC3)cc(C)c2c1 | 8.2µM* | 3% | 8.2µM* | ? | 15µM* | -4%
COc1cc(Cl)c(C)cc1NC(=O)CSc1nnc(-c2ccccn2)n1Cc1ccco1 | 2.3µM* | -4% | 17% | -1% | i | 6%[38.3 µM]
Cc1ccc(C(=O)N/C(=C\c2ccc(-c3cc(Cl)ccc3Cl)o2)C(=O)NCc2cccnc2)cc1 | 16µM* | -2% | 4% | 6% | ? | -3%
Cc1nn(Cc2c(F)c(F)c(F)c(F)c2F)c(C)c1NC(=O)c1ccc(COc2ccccc2Cl)o1 | 2.6µM* | -2% | 16% | 13% | i | 1%
Cc1ccc(C(=O)O/N=C(\N)Cc2ccc([N+](=O)[O-])cc2)c(Cl)c1 | i | -8% | 18µM* | ? | ? | 0%
COc1ccc(CC(=O)N/N=C/c2cc(Br)cs2)cc1OC | ? | 2% | 3% | -5% | i | -1%
COc1ccc2nc(SCC(=O)N3CCCCC3)c(C#N)cc2c1 | i | -4% | 3% | -41% | i | -1%
CC1=C(C(=O)N2CCCCC2)C(c2ccc(Cl)cc2)n2c(nc3ccccc32)N1 (stereo not given) | i | nt | nt | nt | i | 4%
CN(Cc1ccc(F)cc1)Cc1nc(-c2cnccn2)no1 | i | 0% | -4% | 13µM* | i | 2%
O=C(CS(=O)(=O)c1cccc2nsnc12)NCc1ccc(Cl)cc1 | nt | nt | nt | nt | nt | 0%
Cc1nn(Cc2ccc(C(=O)Nc3nccs3)cc2)c(C)c1Cl | 21µM* | -8% | 5.8µM* | -4% | 16µM* | 10%
COc1cc(C(=O)N/N=C(\c2ccccc2)c2ccccn2)cc(OC)c1OC | i | -1% | 18µM* | ? | ? | ?
COc1ccc(OCc2ccc(-c3nc(C#N)c(NC(C)c4ccccc4)o3)o2)cc1 (stereo not given) | ? | nt | nt | nt | i | 3%
Cc1ccc(C2NC(=O)c3ccccc3N2)s1 (stereo not given) | 7.3µM* | -2% | ? | 21µM* | 4.6µM* | ?
Cc1cccc(NC(=O)[C@@H](CC(C)C)NC(=O)[C@@H]2Cc3ccccc3CN2)c1 | i | -4% | -3% | 6% | i | -1%
CN(C)c1ccc(/C=C/c2cccc3cc4ccccc4nc23)cc1 | i | nt | nt | nt | 4.1µM* | -1%
CCOc1ccccc1OCC(=O)NCc1ccco1 | i | -7% | 16µM* | 13% | i | nt
Cc1ccc(N(C(=O)Cn2nnc(-c3ccccc3)n2)C(C(=O)NC2CCCCC2)c2ccccn2)cc1C (stereo not given) | 1.2µM* | -2% | ? | -8% | i | 9%
